Test results from PubChem BioAssay AID1159580 (chemical genetic matrix, 2015).
Hit rate of the full screen: of about 5,500 compounds, about 2,000 (36%) were called active. Another 18% or so got no clear call; they are omitted. Rule as the data show it: active = normalized growth mostly below about 0.91 (no sharp cut-off); inconclusive = no clear call, values can overlap the other calls; inactive = mostly above about 0.92. The list shows a part of the results.

Experiment: chemical genetic growth profiling, strain panel (AID 1159580);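 also: tested at 20 µM; growth read once vehicle control cultures reached saturation at 30 °C; 1 = growth at the plate median or of vehicle wells; lower values mean less growth of the strain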
Conditions: growth OD
[1] = S. cerevisiae deletion strains, locus YDL101C, strain DUN1, hits give low values
[2] = S. cerevisiae deletion strains, locus YHR030C, strain SLT2, hits give low values

Measured: normalized growth

Cc1cc(Br)ccc1-n1c(Sc2c([N+](=O)[O-])cc(C(F)(F)F)cc2[N+](=O)[O-])nc2ccccc2c1=O
inactive: S. cerevisiae deletion strains, locus YAR019C, strain CDC15, hits give low values 0.99 | S. cerevisiae deletion strains, locus YBL105C, strain PKC1, hits give low values 0.985 | S. cerevisiae deletion strains, locus YBR135W, strain CKS1, hits give low values 0.984 | S. cerevisiae deletion strains, locus YBR136W, strain MEC1, hits give low values 0.978 | S. cerevisiae deletion strains, locus YBR160W, strain CDC28, hits give low values 0.988 | S. cerevisiae deletion strains, locus YDL017W, strain CDC7, hits give low values 0.989 | S. cerevisiae deletion strains, locus YDL028C, strain MPS1, hits give low values 0.983 | [1] 0.988 | S. cerevisiae deletion strains, locus YDL108W, strain KIN28, hits give low values 0.984 | S. cerevisiae deletion strains, locus YDL132W, strain cdc53, hits give low values 0.994 | S. cerevisiae deletion strains, locus YDL214C, strain PRR2, hits give low values 0.892 | S. cerevisiae deletion strains, locus YDR052C, strain DBF4, hits give low values 0.989 | S. cerevisiae deletion strains, locus YDR054C, strain cdc34, hits give low values 0.985 | S. cerevisiae deletion strains, locus YDR226W, strain ADK1, hits give low values 0.981 | S. cerevisiae deletion strains, locus YDR477W, strain SNF1, hits give low values 0.933 | S. cerevisiae deletion strains, locus YER123W, strain YCK3, hits give low values 0.901 | S. cerevisiae deletion strains, locus YER133W, strain GLC7, hits give low values 0.933 | S. cerevisiae deletion strains, locus YFL009W, strain cdc4, hits give low values 0.986 | S. cerevisiae deletion strains, locus YFL029C, strain CAK1, hits give low values 0.986 | S. cerevisiae deletion strains, locus YFR003C, strain YPI1, hits give low values 0.986 | S. cerevisiae deletion strains, locus YFR019W, strain FAB1, hits give low values 0.952 | S. cerevisiae deletion strains, locus YFR028C, strain CDC14, hits give low values 0.994 | S. cerevisiae deletion strains, locus YGR040W, strain KSS1, hits give low values 0.938 | S. cerevisiae deletion strains, locus YGR052W, strain FMP48, hits give low values 0.945 | S. cerevisiae deletion strains, locus YGR092W, strain DBF2, hits give low values 0.968 | [2] 0.972 | S. cerevisiae deletion strains, locus YHR079C, strain IRE1, hits give low values 0.922 | S. cerevisiae deletion strains, locus YHR082C, strain KSP1, hits give low values 0.997 | S. cerevisiae deletion strains, locus YHR205W, strain SCH9, hits give low values 0.879 | S. cerevisiae deletion strains, locus YIL147C, strain SLN1, hits give low values 0.984 | S. cerevisiae deletion strains, locus YJL095W, strain BCK1, hits give low values 0.88 | S. cerevisiae deletion strains, locus YJL128C, strain PBS2, hits give low values 0.915 | S. cerevisiae deletion strains, locus YJL157C, strain FAR1, hits give low values 0.927 | S. cerevisiae deletion strains, locus YJR016C, strain ILV3, hits give low values 0.987 | S. cerevisiae deletion strains, locus YJR066W, strain TOR1 (second series), hits give low values 0.885 | S. cerevisiae deletion strains, locus YJR066W, strain TOR1, hits give low values 1.06 | S. cerevisiae deletion strains, locus YKL048C, strain ELM1, hits give low values 0.946 | S. cerevisiae deletion strains, locus YKL067W, strain YNK1, hits give low values 0.943 | S. cerevisiae deletion strains, locus YKL101W, strain HSL1, hits give low values 0.93 | S. cerevisiae deletion strains, locus YKL193C, strain SDS22, hits give low values 0.982 | S. cerevisiae deletion strains, locus YKL203C, strain TOR2, hits give low values 1 | S. cerevisiae deletion strains, locus YLR133W, strain CKI1, hits give low values 0.95 | S. cerevisiae deletion strains, locus YLR403W, strain SFP1, hits give low values 0.961 | S. cerevisiae deletion strains, locus YML070W, strain DAK1, hits give low values 0.923 | S. cerevisiae deletion strains, locus YMR001C, strain CDC5, hits give low values 0.981 | S. cerevisiae deletion strains, locus YMR205C, strain PFK2 (second series), hits give low values 0.939 | S. cerevisiae deletion strains, locus YMR277W, strain FCP1, hits give low values 0.982 | S. cerevisiae deletion strains, locus YNL006W, strain LST8, hits give low values 0.981 | S. cerevisiae deletion strains, locus YNL020C, strain ARK1, hits give low values 0.943 | S. cerevisiae deletion strains, locus YNL161W, strain CBK1, hits give low values 0.982 | S. cerevisiae deletion strains, locus YNL183C, strain NPR1, hits give low values 1.02 | S. cerevisiae deletion strains, locus YNL207W, strain RIO2, hits give low values 0.999 | S. cerevisiae deletion strains, locus YNL222W, strain SSU72, hits give low values 0.983 | S. cerevisiae deletion strains, locus YNL307C, strain MCK1 (second series), hits give low values 0.932 | S. cerevisiae deletion strains, locus YOL078W, strain AVO1, hits give low values 0.984 | S. cerevisiae deletion strains, locus YOL136C, strain PFK27, hits give low values 0.926 | S. cerevisiae deletion strains, locus YOR061W, strain CKA2, hits give low values 0.937 | S. cerevisiae deletion strains, locus YOR119C, strain RIO1, hits give low values 0.998 | S. cerevisiae deletion strains, locus YOR231W, strain MKK1, hits give low values 0.955 | S. cerevisiae deletion strains, locus YOR329C, strain SCD5, hits give low values 0.988 | S. cerevisiae deletion strains, locus YPL031C, strain PHO85, hits give low values 0.923 | S. cerevisiae deletion strains, locus YPL153C, strain RAD53, hits give low values 0.917 | S. cerevisiae deletion strains, locus YPL204W, strain HRR25, hits give low values 0.928 | S. cerevisiae deletion strains, locus YPL209C, strain IPL1, hits give low values 0.99 | S. cerevisiae deletion strains, locus YPL256C, strain CLN2, hits give low values 0.943 | S. cerevisiae deletion strains, locus YPR025C, strain CCL1, hits give low values 0.983 | S. cerevisiae deletion strains, locus YPR106W, strain ISR1, hits give low values 0.968 | S. cerevisiae deletion strains, locus YPR111W, strain DBF20, hits give low values 0.972 | S. cerevisiae deletion strains, strain NNK1, hits give low values 0.968 | S. cerevisiae deletion strains, strain TSCII, hits give low values 0.993
active: S. cerevisiae deletion strains, locus YLR113W, strain HOG1, hits give low values 0.841

CC(=O)c1sc(SCc2ccc(Cl)cc2)c2c1CC(C)(C)CC2=O
inactive: S. cerevisiae deletion strains, locus YAL013W, strain DEP1, hits give low values 0.97 | S. cerevisiae deletion strains, locus YBR229C, strain ROT2, hits give low values 1.06 | [1] 1.01 | S. cerevisiae deletion strains, locus YDL134C, strain PPH21, hits give low values 0.976 | S. cerevisiae deletion strains, locus YDR150W, strain NUM1, hits give low values 0.954 | S. cerevisiae deletion strains, locus YEL061C, strain CIN8, hits give low values 1.07 | S. cerevisiae deletion strains, locus YGR078C, strain PAC10, hits give low values 1 | [2] 0.793 | S. cerevisiae deletion strains, locus YHR087W, strain rtc3, hits give low values 1 | S. cerevisiae deletion strains, locus YJR043C, strain POL32, hits give low values 0.987 | S. cerevisiae deletion strains, locus YJR075W, strain HOC1, hits give low values 1.05 | S. cerevisiae deletion strains, locus YKL190W, strain CNB1, hits give low values 0.966 | S. cerevisiae deletion strains, locus YLR039C, strain RIC1, hits give low values 0.938 | S. cerevisiae deletion strains, locus YLR058C, strain SHM2 (second series), hits give low values 1.01 | S. cerevisiae deletion strains, locus YLR085C, strain ARP6, hits give low values 1.02 | S. cerevisiae deletion strains, locus YLR262C, strain YPT6, hits give low values 0.941 | S. cerevisiae deletion strains, locus YML094W, strain GIM5, hits give low values 1.01 | S. cerevisiae deletion strains, locus YMR219W, strain ESC1, hits give low values 1.03 | S. cerevisiae deletion strains, locus YMR263W, strain SAP30, hits give low values 0.936 | S. cerevisiae deletion strains, locus YMR307W, strain GAS1, hits give low values 1.03 | S. cerevisiae deletion strains, locus YNL128W, strain TEP1, hits give low values 0.981 | S. cerevisiae deletion strains, locus YNL153C, strain GIM3, hits give low values 0.971 | S. cerevisiae deletion strains, locus YNL298W, strain CLA4 (second series), hits give low values 0.952 | S. cerevisiae deletion strains, locus YNL322C, strain KRE1, hits give low values 0.993 | S. cerevisiae deletion strains, locus YNR030W, strain Alg12, hits give low values 0.941 | S. cerevisiae deletion strains, locus YPL055C, strain LGE1, hits give low values 1.12 | S. cerevisiae deletion strains, locus YPL241C, strain CIN2, hits give low values 0.907 | S. cerevisiae deletion strains, locus YPR135W, strain CTF4, hits give low values 0.819 | S. cerevisiae strains, strain wild type, hits give low values 0.955
